The values that follow come from PubChem BioAssay (NCATS).

Assay [1] can be described thus: Quantitative high throughput screen for delayed death inhibitors of the malarial parasite plastid, 96 hour incubation (AID 488745). Further: nearly all actives have a fitted effect of over 70% in size. Further: potency means the concentration at half of the fitted maximal effect. The procedure, abridged: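 Readout is firefly luciferase luminescence from an integrated reporter in P. falciparum; lower signal marks inhibited growth. Cultures at 2% hematocrit and 0.1% parasitemia were treated with compound across two generations (96 h, 37 C, 5% CO2).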

The nature of assay [2]: Quantitative high throughput screen for delayed death inhibitors of the malarial parasite plastid, 48 hour incubation (AID 488752). Further: nearly all actives have a fitted effect of over 65% in size. Further: potency means the concentration at half of the fitted maximal effect. The procedure, abridged: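 First, compound was pinned into RPMI 1640 medium containing 0.5% Albumax. Next, reporter-parasite-infected erythrocytes were added to 2% hematocrit and 0.1% parasitemia. After 48 h at 37 C under 5% CO2, luciferase detection reagent was added and luminescence read.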

Assay [3] concerns the target Thioredoxin reductase 1, cytoplasmic (Rattus norvegicus) (UniProt O89049). Description: qHTS Assay for Substrates of Mammalian Selenoprotein Thioredoxin Reductase 1 (TrxR1) (AID 488772).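 Further: series mostly up to about 57 µM; a drop in NADPH fluorescence below the no-compound background marks a TrxR1 substrate.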 The procedure, abridged: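 In this dual-purpose format, potential substrates are identified from the first fluorescence read after selenite addition, not from the 8-minute delta. Rat enzyme is preincubated with NADPH and then with compound at ~22 deg C.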
In general terms: qHTS replaces the single test concentration by a dilution series.

For assay [4] the target is unchanged. The assay is described as follows: qHTS Assay for Inhibitors of Mammalian Selenoprotein Thioredoxin Reductase 1 (TrxR1) (AID 488773).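 Further: drop in NADPH fluorescence over an 8 min run after selenite addition; series mostly up to about 57 µM; nearly all actives have a fitted effect of over 40% in size.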 The settings on record: Potency: inhibition. The procedure, abridged:
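Inhibition is scored from the loss of NADPH fluorescence between first and last reads of an 8-min kinetic run. Selenite (400 uM) was the substrate, added after 15 min compound preincubation at room temperature.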

The target in assay [5] is Flap endonuclease 1 (Homo sapiens) (UniProt P39748). Description: qHTS Validation Assay for the Inhibitors of Human Flap endonuclease 1 (FEN1) (AID 488816). Further: potency means the concentration at half of the fitted maximal effect. Summed up:
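Enzyme reagent 10 nM; cpds pinned; 15 min RT preinc.; substrate 50 nM final; reads t=0 and 15 min; no-enzyme buffer wells as neg. control; normalized data, 4-parameter Hill fit.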

The target in assay [6] is M-phase phosphoprotein 8 (Homo sapiens) (UniProt Q99549). The assay is described as follows: qHTS Validation Assay for Inhibitors for MPP8 Chromodomain Interactions with Methylated Histone Tails (AID 488949). Further: nearly all actives have a fitted effect of over 55% in size. Further: potency means the concentration at half of the fitted maximal effect. Summed up: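 Disruption of the preformed MPP8–trimethyl-H3K9 peptide complex (both 50 nM, 30 min, RT) is measured after 30 min compound exposure, using AlphaScreen proximity beads; aurintricarboxylic acid titration serves as plate control.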
Sequence of M-phase phosphoprotein 8 (Homo sapiens) (Q99549 whole entry, looked up): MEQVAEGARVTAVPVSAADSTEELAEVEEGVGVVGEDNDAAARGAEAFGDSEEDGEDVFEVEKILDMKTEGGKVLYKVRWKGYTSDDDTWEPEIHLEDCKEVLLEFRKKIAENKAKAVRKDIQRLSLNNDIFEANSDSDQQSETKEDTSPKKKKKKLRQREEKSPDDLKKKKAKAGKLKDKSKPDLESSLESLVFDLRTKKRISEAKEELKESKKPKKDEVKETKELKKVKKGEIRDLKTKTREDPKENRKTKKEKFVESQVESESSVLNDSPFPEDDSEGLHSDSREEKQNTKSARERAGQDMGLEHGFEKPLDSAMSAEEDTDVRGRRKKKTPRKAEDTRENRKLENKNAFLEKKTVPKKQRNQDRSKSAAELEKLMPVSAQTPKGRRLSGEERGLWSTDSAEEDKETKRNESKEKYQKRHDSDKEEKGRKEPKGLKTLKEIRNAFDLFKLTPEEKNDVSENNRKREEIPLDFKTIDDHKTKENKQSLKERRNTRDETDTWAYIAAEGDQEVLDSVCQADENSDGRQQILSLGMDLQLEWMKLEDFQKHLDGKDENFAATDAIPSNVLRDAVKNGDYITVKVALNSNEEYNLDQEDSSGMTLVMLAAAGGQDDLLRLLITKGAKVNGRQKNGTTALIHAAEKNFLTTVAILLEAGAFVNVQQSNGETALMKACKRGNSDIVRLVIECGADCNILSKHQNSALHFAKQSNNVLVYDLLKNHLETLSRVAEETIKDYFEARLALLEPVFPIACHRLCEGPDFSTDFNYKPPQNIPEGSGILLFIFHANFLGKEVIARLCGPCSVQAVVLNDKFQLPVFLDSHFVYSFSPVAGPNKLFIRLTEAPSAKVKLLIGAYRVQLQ

Assay [7] concerns the target Methanococcus maripaludis chaperonin (MmCpn) (UniProt Q6LX38). The assay is described as follows: High-Throughput Screening for Modulators of Cytosolic Chaperonin Activity: MmCpn Primary Screen (AID 488978).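 Further: 50 nM MmCpn enzyme hydrolysing 30 µM ATP at 37 °C.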 The procedure, abridged: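 Measures ATPase turnover of the M. maripaludis chaperonin (50 nM final) against 30 uM ATP over 10 min at 37C, with compound added 5 min beforehand at room temperature. ADP is quantified by HTRF immunodetection.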

Assay [8] has as its target Transient receptor potential cation channel subfamily V member 1 (Homo sapiens) (UniProt Q8NER1). The assay is described as follows: HTS Assay for Compounds that Act as Enhancers of the Vanilloid Receptor 1 (AID 488979). Summed up: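 TRPV1 cells loaded with Fluo-8 calcium dye; compound added and Ca2+ signal (ex 480/em 520 nm) followed 3 min, then capsaicin at EC20 added and read 2 more min to detect enhancement.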

Assay [9] has as its target Chromobox protein homolog 1 (Homo sapiens) (UniProt P83916). Description: qHTS Validation Assay for Inhibitors of HP1-beta Chromodomain Interactions with Methylated Histone Tails (AID 488953). Further: nearly all actives have a fitted effect of over 50% in size. Further: potency means the concentration at half of the fitted maximal effect. The procedure, abridged: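 Disruption of preformed HP1-beta:H3K9me3 peptide complexes (both 50 nM, PBS pH 7.4 with 0.01% Tween-20) is measured by AlphaScreen after 30 min compound exposure at room temperature, using streptavidin donor and nickel chelate acceptor beads at 10 ug/mL final.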

SMILES strings stand for the structures. Inconclusive results are not listed. Where a structure was tested more than once in an assay, its records may differ in their call. Calls of active or inactive are those of the source. The call rests on the fitted dose curve; in most records, active means well fitted curve in the direction sought with a large enough effect; inconclusive means small, poorly fitted or top-dose-only effect, or another doubt; inactive means no such curve, though single readings can be large; an effect the other way counts as inactive or inconclusive.

Sequence of Methanococcus maripaludis chaperonin (MmCpn) (Q6LX38 1-543): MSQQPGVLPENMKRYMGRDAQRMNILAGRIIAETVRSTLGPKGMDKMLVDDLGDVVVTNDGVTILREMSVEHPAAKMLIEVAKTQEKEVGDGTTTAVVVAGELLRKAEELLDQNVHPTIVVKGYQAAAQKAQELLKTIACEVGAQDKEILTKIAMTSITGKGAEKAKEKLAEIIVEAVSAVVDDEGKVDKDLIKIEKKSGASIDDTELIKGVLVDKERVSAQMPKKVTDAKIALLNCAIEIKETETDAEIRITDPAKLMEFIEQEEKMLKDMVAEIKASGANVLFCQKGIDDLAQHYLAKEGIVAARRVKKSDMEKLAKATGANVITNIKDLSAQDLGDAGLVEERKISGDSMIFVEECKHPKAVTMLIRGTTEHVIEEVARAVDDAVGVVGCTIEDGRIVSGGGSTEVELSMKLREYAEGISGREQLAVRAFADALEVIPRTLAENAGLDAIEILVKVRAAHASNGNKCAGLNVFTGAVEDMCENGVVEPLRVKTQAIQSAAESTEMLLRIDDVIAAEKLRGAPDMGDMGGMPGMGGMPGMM
Sequence of Thioredoxin reductase 1, cytoplasmic (Rattus norvegicus) (O89049 whole entry, looked up): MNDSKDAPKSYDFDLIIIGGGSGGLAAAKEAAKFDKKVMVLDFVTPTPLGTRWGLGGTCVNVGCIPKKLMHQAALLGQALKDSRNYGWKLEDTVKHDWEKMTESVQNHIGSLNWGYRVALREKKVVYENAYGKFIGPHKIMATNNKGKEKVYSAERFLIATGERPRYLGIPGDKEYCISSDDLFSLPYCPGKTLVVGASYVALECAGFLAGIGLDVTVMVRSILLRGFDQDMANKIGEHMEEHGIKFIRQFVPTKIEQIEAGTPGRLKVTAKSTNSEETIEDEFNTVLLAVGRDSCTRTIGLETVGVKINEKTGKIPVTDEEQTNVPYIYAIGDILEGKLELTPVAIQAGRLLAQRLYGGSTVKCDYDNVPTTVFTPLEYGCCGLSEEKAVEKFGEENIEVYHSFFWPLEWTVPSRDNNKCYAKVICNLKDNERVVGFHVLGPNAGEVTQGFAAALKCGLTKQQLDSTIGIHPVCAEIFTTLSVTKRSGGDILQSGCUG
Sequence of Transient receptor potential cation channel subfamily V member 1 (Homo sapiens) (Q8NER1 whole entry, looked up): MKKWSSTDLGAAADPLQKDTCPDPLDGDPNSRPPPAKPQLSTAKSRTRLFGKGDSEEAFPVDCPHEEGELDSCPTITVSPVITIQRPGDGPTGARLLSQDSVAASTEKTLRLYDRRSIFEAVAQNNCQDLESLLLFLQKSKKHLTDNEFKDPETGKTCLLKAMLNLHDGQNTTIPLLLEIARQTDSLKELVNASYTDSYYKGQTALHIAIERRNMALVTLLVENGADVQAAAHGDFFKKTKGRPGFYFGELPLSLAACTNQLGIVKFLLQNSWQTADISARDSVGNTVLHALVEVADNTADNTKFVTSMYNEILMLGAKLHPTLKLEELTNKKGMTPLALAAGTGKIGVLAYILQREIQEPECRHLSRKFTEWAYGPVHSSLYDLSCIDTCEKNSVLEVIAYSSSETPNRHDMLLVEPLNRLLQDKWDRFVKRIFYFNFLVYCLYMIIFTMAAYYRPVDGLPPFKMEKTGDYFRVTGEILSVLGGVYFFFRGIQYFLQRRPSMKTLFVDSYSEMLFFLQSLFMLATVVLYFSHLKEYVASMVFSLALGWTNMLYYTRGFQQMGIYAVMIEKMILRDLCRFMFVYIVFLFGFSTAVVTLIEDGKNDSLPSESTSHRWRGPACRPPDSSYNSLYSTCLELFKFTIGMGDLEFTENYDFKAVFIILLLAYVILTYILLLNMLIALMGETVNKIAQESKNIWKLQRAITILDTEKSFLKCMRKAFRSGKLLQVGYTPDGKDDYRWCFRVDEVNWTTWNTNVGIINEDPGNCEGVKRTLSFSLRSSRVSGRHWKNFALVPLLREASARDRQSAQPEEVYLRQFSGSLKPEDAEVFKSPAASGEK
Sequence of Flap endonuclease 1 (Homo sapiens) (P39748 whole entry, looked up): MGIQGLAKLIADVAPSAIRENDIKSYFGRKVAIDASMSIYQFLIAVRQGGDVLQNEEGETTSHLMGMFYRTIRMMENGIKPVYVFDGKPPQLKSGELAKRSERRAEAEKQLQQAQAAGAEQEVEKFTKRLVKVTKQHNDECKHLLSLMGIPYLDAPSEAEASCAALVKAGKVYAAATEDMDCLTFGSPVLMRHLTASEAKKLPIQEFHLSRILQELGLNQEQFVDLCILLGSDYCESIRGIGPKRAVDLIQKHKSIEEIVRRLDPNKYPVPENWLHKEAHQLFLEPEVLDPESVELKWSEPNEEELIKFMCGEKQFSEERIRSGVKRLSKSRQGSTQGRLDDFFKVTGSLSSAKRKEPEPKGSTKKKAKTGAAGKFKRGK
Sequence of Chromobox protein homolog 1 (Homo sapiens) (P83916 whole entry, looked up): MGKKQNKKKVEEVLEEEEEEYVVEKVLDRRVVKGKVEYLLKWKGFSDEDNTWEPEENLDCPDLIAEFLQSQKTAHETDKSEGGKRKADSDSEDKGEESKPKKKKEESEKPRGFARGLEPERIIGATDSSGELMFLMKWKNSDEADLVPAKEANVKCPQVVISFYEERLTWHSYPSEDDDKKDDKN

As to `COC1(C2=NCCN2)COc2ccccc2O1` (stereo not drawn), the Potency result in [1], in [2], in assay [4], in assay [5] and in assay [6] was “inactive” in each case. Moreover, the call in [3], in assay [7] and in assay [8] was inactive.
As to `O=c1[nH]ccc2c(O)cccc12`, the Potency entry in [1], in [2], in assay [4], in assay [5], in [6] and in assay [9] was “inactive” each time. The result in assay [3], in assay [7] and in assay [8] was inactive.
In the case of `NC(N)=NC(N)=Nc1ccccc1`, the Potency result in assay [1], in assay [2], in assay [4], in [5], in assay [6] and in [9] was “inactive” throughout. Further, the call in assay [3], in assay [7] and in assay [8] was inactive.
As to `CCCn1c(=O)c2c(ncn2C)n(CCC)c1=O`, the Potency entry in assay [1], in assay [2], in [4], in assay [5], in [6] and in assay [9] was “inactive” each time. In addition, the outcome in assay [3], in assay [7] and in [8] was inactive.
As for `N[C@@H](CS(=O)O)C(=O)O`, the Potency result in [1], in [2], in assay [4], in assay [5], in [6] and in [9] was “inactive” each time. Further, the compound was called inactive in assay [3], in assay [7] and in assay [8].
Regarding `C=CCN1CCc2c(cc(O)c(O)c2Br)[C@@H](c2ccccc2)C1`, the Potency entry in assay [1], in assay [4], in assay [5] and in assay [6] was “inactive” each time. Further, the Potency was 1.85 µM (active) in [2] and 44.7 µM (active) in assay [9]. Besides, the call in assay [3], in [7] and in assay [8] was inactive.
Consider `[N-]=[N+]=Nc1ccc(C(=O)CSC[C@H](NC(=O)CC[C@H](N)C(=O)O)C(=O)NCC(=O)O)cc1`, for which the Potency result in assay [1], in assay [2], in assay [4] and in [5] was “inactive” throughout. The call in [3], in assay [7] and in assay [8] was inactive. Also, the Potency in assay [6] was 35.5 µM (active) and inactive; in [9] it was 39.8 µM (active).
For the compound `O=[N+]([O-])c1cccc2c(Br)[nH]nc12`, the Potency result in assay [1], in [2], in assay [4], in assay [5], in assay [6] and in [9] was “inactive” throughout. For the same compound, the call in [3], in assay [7] and in [8] was inactive.
Turning to `O=C(O)c1ccccc1Nc1cccc(OCc2ccc3ccccc3n2)c1`, the Potency entry in [1], in assay [2], in assay [4] and in assay [5] was “inactive” in each case. For the same compound, the compound was called inactive in [3], in assay [7] and in assay [8]. In addition, in assay [6], the Potency is 39.8 µM (active) and inactive.
As for `NC(N)=NC(N)=Nc1cccc(Cl)c1`, the Potency in assay [1] is 9.28 µM (active). In addition, the Potency entry in assay [2], in assay [4], in assay [5], in assay [6] and in assay [9] was “inactive” each time. For the same compound, the call in assay [3], in assay [7] and in [8] was inactive.
As to `CCC1(O)CC2CN(CCc3c([nH]c4ccccc34)[C@@](C(=O)OC)(c3cc4c(cc3OC)N(C=O)C3[C@]45CCN4CC=C[C@@](CC)([C@@H](OC(C)=O)[C@]3(O)C(=O)OC)[C@H]45)C2)C1` (stereo partly drawn), the Potency is 0.117 µM (active) in assay [1] and 0.131 µM (active) in [2]. In addition, the compound was classed as inactive in [3] and in assay [7]. The Potency result in assay [4], in assay [5] and in assay [6] was “inactive” in each case.
Turning to `O=C(O)c1cc2cc(F)ccc2[nH]1`, the Potency entry in [1], in assay [2], in [4], in [5], in assay [6] and in assay [9] was “inactive” in each case. Also, the result in [3], in assay [7] and in [8] was inactive.
For `CCCCCC(O)CCCC(=O)O` (stereo not drawn), the Potency entry in assay [1], in assay [2], in assay [4], in assay [5], in [6] and in assay [9] was “inactive” each time. The compound was classed as inactive in [3], in [7] and in assay [8].
Turning to `N#Cc1cc2nc(O)c(O)nc2cc1[N+](=O)[O-]`, the Potency entry in assay [1], in assay [2], in [4], in assay [5], in [6] and in [9] was “inactive” throughout. For the same compound, the compound was classed as inactive in assay [3], in [7] and in assay [8].
In the case of `COc1ccc(NC(=O)c2ccc(-c3ccc(-c4noc(C)n4)cc3C)cc2)cc1N1CCN(C)CC1`, the Potency in assay [1] was 4.65 µM (active); in [2] it was 3.7 µM (active); in assay [6] it was 15.8 µM (active); in assay [9] it was 31.6 µM (active). For the same compound, the outcome in assay [3], in assay [7] and in [8] was inactive. Besides, the Potency entry in [4] and in assay [5] was “inactive” each time.
With `Cc1nc2c(OCc3ccccc3)cccn2c1CC#N`, the Potency entry in [1], in assay [2], in assay [5], in [6] and in assay [9] was “inactive” in each case. Further, the call in [7] and in assay [8] was inactive.
For the compound `Oc1cc(O)c2c(c1)O[C@H](c1ccc(O)c(O)c1)[C@@H](O)C2`, the Potency result in [1], in [2], in [6] and in assay [9] was “inactive” each time. In addition, the call in assay [3], in assay [7] and in assay [8] was inactive. For the same compound, in assay [5], the Potency is 4.74 µM (active).
As to `NCCCNCCCCNCCCN`, the Potency entry in assay [1], in assay [2], in assay [4], in assay [5], in [6] and in assay [9] was “inactive” in each case. For the same compound, the compound was called inactive in assay [7] and in [8].
In the case of `C[N+](C)(C)CC=O`, the Potency result in assay [1], in assay [2], in assay [4], in assay [5] and in assay [9] was “inactive” throughout. Also, the result in assay [3], in [7] and in [8] was inactive.
For `C[C@H](O)C(=O)C1=Nc2c(nc(N)[nH]c2=O)NC1`, the Potency entry in assay [1], in assay [2] and in assay [9] was “inactive” throughout. Also, the outcome in assay [3], in assay [7] and in [8] was inactive.
With `COc1ccc2c(c1)CCC1C2CC[C@@]2(C)C1CC[C@@H]2NCCCCCCN1C(=O)C=CC1=O` (stereo partly drawn), the Potency entry in [1], in assay [2] and in [5] was “inactive” throughout. Also, the compound was called inactive in [3], in assay [7] and in assay [8].
For the compound `CO/N=C(\C(=O)N[C@@H]1C(=O)N2C(C(=O)O)=C(CSc3nc(=O)c(O)nn3C)CSC12)c1csc(N)n1` (stereo partly drawn), the Potency entry in assay [1], in assay [2] and in [5] was “inactive” in each case. For the same compound, the call in assay [3], in assay [7] and in [8] was inactive. Further, the Potency in [6] was 44.7 µM (active) and inactive.
As to `NCC(O)c1ccc(O)c(O)c1` (stereo not drawn), the Potency entry in assay [1] and in [2] was “inactive” each time. Also, the compound was classed as inactive in assay [3], in assay [7] and in assay [8]. For the same compound, the Potency is 2.99 µM (active) in assay [5]; 22.4 µM (active) and inactive in assay [6].
On to `NC(C(=O)N[C@@H]1C(=O)N2C(C(=O)O)=C(Cl)CS[C@H]12)c1ccccc1` (stereo partly drawn), for which the Potency entry in assay [1], in [2], in [4], in assay [5] and in assay [6] was “inactive” each time. Also, the outcome in assay [7] and in assay [8] was inactive.
Turning to `COc1ccc2c(c1)c(CC(=O)O)c(C)n2C(=O)c1ccccc1`, the Potency result in assay [1], in [2], in assay [4], in assay [5] and in assay [9] was “inactive” throughout. For the same compound, the outcome in assay [3], in assay [7] and in assay [8] was inactive.
